Laboratory results as given in PubChem BioAssay (NCATS).
Several values for one entry are separate records, joined by “and”; a condition that tells them apart may be missing. Equal entries are not always repeated. Inconclusive results are not listed. Some structures have more than one record in an assay (separate samples or runs), and their calls can disagree. Values without a mark were called inactive. Activity calls are given as the source filed them. Calls come from the whole dose curve; as a rule, active = well fitted inhibition curve with a large enough effect; inconclusive = small, poorly fitted or top-dose-only effect; inactive = flat fitted curve, though single readings scatter.

Tested on: HEK293
Assay: Cytotoxic Profiling of Annotated Libraries Using Quantitative High-Throughput Screening (AID 1296008); note: nearly all actives have a fitted effect of over 60% in size
Conditions: Five cell lines viability, CellTiter-Glo ATP luminescence, 48-72 h; max response: active compounds read low
Source text: Cell-based phenotypic screening is a commonly used approach to discover biological pathways, novel drug targets, chemical probes and high-quality hit-to-lead molecules. Many hits identified from high-throughput screening campaign are ruled out through a series of follow-up potency, selectivity/specificity, and cytotoxicity assays. Prioritization of molecules with little or no cytotoxicity for a more in-depth downstream evaluation influence the future direction of projects, so cytotoxicity profiling of the screening libraries at early stage is essential for increasing the likelihood of candidate success. […] For the annotated library, we also examined the primary targets and mechanistic pathways regularly associated with cell death. To our knowledge, this is the first study to use high-throughput screening to profile large libraries for cytotoxicity assessment in both normal and cancer cell lines. In summary, the results generated here constitutes a valuable resource for the scientific community and provides insight on identifying cytotoxic compounds with particular mechanisms of action, and prioritizing compounds with suitable cytotoxicity profile for further evaluation.
A pintool (Kalypsys) was used to transfer 23 nL of compound solution to the 1536-well assay plates. After 48 or 72 hr incubation at 37 degree Celsius, 5% CO2 and 95% humidity, 2.5 uL of CellTiter-Glo (Promega) was dispensed into each well using a dispenser (Aspect Automation, St. Paul, MN) with solenoid valves (Lee Valves, Westbrook CT). Plates were left at room temperature for 10 min before imaging the ATP-coupled luminescence using a ViewLux microplate imager (PerkinElmer, Waltham, MA).
% is set by controls: 0 for no effect and ±100 for the full control effect; potency is the fitted concentration of half-maximal effect.

Row | SMILES | max response | Potency | outcome
1 | CC(=O)N(C)c1cccc(-c2ccnc3c(C(=O)c4cccs4)cnn23)c1 | -28% and -16.5% | – | –
2 | C[C@@H]1[C@H](O)[C@@H](C)C=CC=CCCC=CC=CC=CC=C[C@H](O[C@H]2O[C@@H](C)[C@H](O)[C@@H](N)[C@@H]2O)CC2O[C@](O)(C[C@@H](O)[C@H](O)CC[C@@H](O)C[C@@H](O)C[C@@H](O)CC(=O)O[C@H]1C)C[C@H](O)[C@H]2C(=O)O | 2.42% | – | –
3 | Oc1ccc2c3c1O[C@H]1[C@@H](O)C=C[C@H]4[C@@H](C2)NCC[C@@]341 | -17.4% | – | –
4 | CC(Cc1ccc(O)cc1)NCC(O)c1cc(O)cc(O)c1 (stereo not given) | -1.83% | – | –
5 | C=C[C@@H]1CN2CCC1C[C@@H]2[C@@H](O)c1ccnc2ccccc12 (stereo not given in full) | – | 18.7 µM (active) | –
6 | CCCCCC[C@H]1C(=O)O[C@H](C)[C@H](NC(=O)c2cccc(NC=O)c2O)C(=O)O[C@@H](C)[C@@H]1OC(=O)CC(C)C | – | 0.469 µM (active) | –
7 | C[N+](C)(C)CC(=O)O | -2.82% | – | –
8 | CC(C)[C@]12O[C@H]1[C@@H]1O[C@]13[C@]1(O[C@H]1C[C@H]1C4=C(CC[C@@]13C)C(=O)OC4)[C@@H]2O | – | 0.0073 µM (active) | –
9 | Cc1nc(-c2ccc(-c3ccc(C(=O)N4CCc5cc6c(cc54)C4(CCN(C)CC4)CO6)cc3)c(C)c2)no1 | 4.59% | – | –
10 | COC1=C[C@@H]2[C@@H]3Cc4ccc(OC)c(O)c4[C@]2(CCN3C)CC1=O | 1.05% and -3.7% | – | –
11 | COC(=O)c1cncn1C(C)c1ccccc1 (stereo not given) | -16.1% | – | –
12 | CC(=Cc1csc(C)n1)[C@@H]1C[C@H]2O[C@]2(C)CCC[C@H](C)[C@@H](O)[C@@H](C)C(=O)C(C)(C)[C@@H](O)CC(=O)O1 | -85.5% | – | –
13 | Cc1[nH]nc2ccc(-c3cncc(OC[C@@H](N)Cc4c[nH]c5ccccc45)c3)cc12 | – | 132 nM (active) and 103 nM (active) | –
14 | O=C(Nc1ccncc1)C(=O)c1cn(Cc2ccc(Cl)cc2)c2ccccc12 | – | 0.0372 µM (active) | –
15 | O=[N+]([O-])c1ccc([As](=O)(O)O)cc1 | – | – | inactive
16 | CC1=C(O)C(=O)C=C2C1=CC=C1[C@@]2(C)CC[C@@]2(C)[C@@H]3C[C@](C)(C(=O)O)CC[C@]3(C)CC[C@]12C | – | 1.48 µM (active) | –
17 | CCCCCCCCCCCCCCCC[N+](C)(C)C | – | 5.96 µM (active) | –

Row | SMILES | max response | Potency | outcome
18 | O=C1C(I)=CC(=C(c2cc(I)c(O)c(I)c2)c2ccccc2C(=O)O)C=C1I | -13.3% | – | –
19 | O=C1C=CC[C@@H]2[C@H]3CCCN4CCC[C@@H](CN12)[C@@H]34 | – | – | inactive
20 | Cc1ccccc1-n1c(Cn2cnc3c(N)ncnc32)nc2cccc(C)c2c1=O | – | 1.48 µM (active) | inactive
21 | CC(N[C@H]1C[C@H]1c1ccccc1)c1ccc2c(c1)OCCO2 (stereo not given in full) | 0.032% and -12.5% | – | –
22 | S=C(SSC(=S)N1CCCCC1)N1CCCCC1 | – | 0.944 µM (active) | –
23 | COc1ccc(N(C(=O)Oc2c(C)cccc2C)c2ccnc(Nc3ccc(N4CCN(C)CC4)cc3)n2)c(OC)c1 | 1.61% and -25.7% | – | –
24 | C[C@@H]1CC[C@@]2(OC1)O[C@H]1C[C@H]3[C@@H]4CC=C5C[C@@H](O[C@@H]6O[C@H](CO)[C@@H](O[C@@H]7O[C@@H](C)[C@H](O)[C@@H](O)[C@@H]7O)[C@H](O)[C@@H]6O[C@@H]6O[C@@H](C)[C@H](O)[C@@H](O)[C@@H]6O)CC[C@]5(C)[C@@H]4CC[C@]3(C)[C@@H]1[C@H]2C | – | 3.72 µM (active) | –
25 | OCCCBr | – | – | inactive
26 | CC(=O)O[C@@]12CO[C@H]1C[C@H](O)[C@@]1(C)C(=O)[C@H](O)C3=C(C)[C@@H](O)C[C@@](O)([C@@H](OC(=O)c4ccccc4)[C@@H]21)C3(C)C | – | 2.96 µM (active) | –
27 | O=C(O)CNC(=O)c1c(O)c2ccccc2n(Cc2ccccc2)c1=O | 1.22% | – | inactive
28 | COC1=CC(C)=C[C@@H](C)[C@@H](O)[C@@H](C)CC(C)=CC=C[C@H](OC)[C@H]([C@@H](C)[C@@H](O)[C@H](C)[C@@]2(O)C[C@@H](O)[C@H](C)[C@@H](C(C)C)O2)OC1=O | – | 0.0118 µM (active) | –
29 | CCNC(=O)CC1N=C(c2ccc(Cl)cc2)c2cc(OC)ccc2-n2c(C)nnc21 (stereo not given) | -10.4% | 6.51 µM (active) | inactive
30 | CC(=O)Nc1ccc(OC[C@](C)(O)C(=O)Nc2ccc([N+](=O)[O-])c(C(F)(F)F)c2)cc1 | -11.2% | – | inactive
31 | CC(O)CN1CCN(CC(=O)[O-])CCN(CC(=O)[O-])CCN(CC(=O)[O-])CC1.[Gd+3] (stereo not given) | -21.1% | – | –
32 | O=C1CCC[C@@H]2[C@H]3CCCN4CCC[C@@H](CN12)[C@@H]34 | -4.12% | – | –
33 | O=C(NCC1CCOCC1)c1cnc(Nc2ccc(Cl)cc2Cl)nc1C(F)(F)F | -4.23% | 8.2 µM (active) | –
34 | c1cc2c(cc1[C@H]1OC[C@H]3[C@H]1CO[C@H]3c1ccc3c(c1)OCO3)OCO2 | – | – | inactive
